# Measurements from the supplement of paper PMC8975748.
# Where a name gives a salt, the structure may show the parent alone.
# Experiments:
# [1] = test system: Saccharomyces cerevisiae BY4741 SeMeCo community; assay: z-score of prototroph abundance vs DMSO median; higher = larger share of this subpopulation than in DMSO controls; conditions: 10 µM; 24 h; SM minimal medium; subpopulation (auxotrophy): Prototroph
# Method in brief: (§1)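 Automated confocal microscopy of paraformaldehyde-fixed cells was used to follow a Saccharomyces cerevisiae BY4741 community carrying four plasmids, each restoring one auxotrophy and encoding a distinct fluorescent protein. The community was pre-grown overnight to OD600 1.0, diluted to 0.3, and added at 70 µl to 384-well plates acoustically predosed with library drugs (10 µM final) for 24 h of growth in minimal SM medium. Single-auxotroph fluorescent strains set thresholds and autofluorescence correction, and each subpopulation's abundance was scored as a z-score against the vehicle-well median.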
# [2] = test system: Saccharomyces cerevisiae BY4741 SeMeCo community; assay: z-score of subpopulation abundance vs DMSO median, subpopulation auxotrophic for M; higher = larger share of this subpopulation than in DMSO controls; conditions: 10 µM; 24 h; SM minimal medium; subpopulation (auxotrophy): M
# Method in brief: as §1
# [3] = test system: Saccharomyces cerevisiae BY4741 SeMeCo community; assay: z-score of subpopulation abundance vs DMSO median, subpopulation auxotrophic for L; higher = larger share of this subpopulation than in DMSO controls; conditions: 10 µM; 24 h; SM minimal medium; subpopulation (auxotrophy): L
# Method in brief: as §1
# [4] = test system: Saccharomyces cerevisiae BY4741 SeMeCo community; assay: z-score of subpopulation abundance vs DMSO median, subpopulation auxotrophic for U; higher = larger share of this subpopulation than in DMSO controls; conditions: 10 µM; 24 h; SM minimal medium; subpopulation (auxotrophy): U
# Method in brief: as §1
# [5] = test system: Saccharomyces cerevisiae BY4741 SeMeCo community; assay: z-score of subpopulation abundance vs DMSO median, subpopulation auxotrophic for LU; higher = larger share of this subpopulation than in DMSO controls; conditions: 10 µM; 24 h; SM minimal medium; subpopulation (auxotrophy): LU
# Method in brief: as §1
# [6] = test system: Saccharomyces cerevisiae BY4741 SeMeCo community; assay: z-score of subpopulation abundance vs DMSO median, subpopulation auxotrophic for LM; higher = larger share of this subpopulation than in DMSO controls; conditions: 10 µM; 24 h; SM minimal medium; subpopulation (auxotrophy): LM
# Method in brief: as §1
# [7] = test system: Saccharomyces cerevisiae BY4741 SeMeCo community; assay: z-score of subpopulation abundance vs DMSO median, subpopulation auxotrophic for HM; higher = larger share of this subpopulation than in DMSO controls; conditions: 10 µM; 24 h; SM minimal medium; subpopulation (auxotrophy): HM
# Method in brief: as §1
# [8] = test system: Saccharomyces cerevisiae BY4741 SeMeCo community; assay: z-score of subpopulation abundance vs DMSO median, subpopulation auxotrophic for HU; higher = larger share of this subpopulation than in DMSO controls; conditions: 10 µM; 24 h; SM minimal medium; subpopulation (auxotrophy): HU
# Method in brief: as §1
# [9] = test system: Saccharomyces cerevisiae BY4741 SeMeCo community; assay: z-score of subpopulation abundance vs DMSO median, subpopulation auxotrophic for UM; higher = larger share of this subpopulation than in DMSO controls; conditions: 10 µM; 24 h; SM minimal medium; subpopulation (auxotrophy): UM
# Method in brief: as §1
# [10] = test system: Saccharomyces cerevisiae BY4741 SeMeCo community; assay: z-score of subpopulation abundance vs DMSO median, subpopulation auxotrophic for HL; higher = larger share of this subpopulation than in DMSO controls; conditions: 10 µM; 24 h; SM minimal medium; subpopulation (auxotrophy): HL
# Method in brief: as §1
# [11] = test system: Saccharomyces cerevisiae BY4741 SeMeCo community; assay: z-score of subpopulation abundance vs DMSO median, subpopulation auxotrophic for HLU; higher = larger share of this subpopulation than in DMSO controls; conditions: 10 µM; 24 h; SM minimal medium; subpopulation (auxotrophy): HLU
# Method in brief: as §1
# [12] = test system: Saccharomyces cerevisiae BY4741 SeMeCo community; assay: z-score of subpopulation abundance vs DMSO median, subpopulation auxotrophic for HLM; higher = larger share of this subpopulation than in DMSO controls; conditions: 10 µM; 24 h; SM minimal medium; subpopulation (auxotrophy): HLM
# Method in brief: as §1
# [13] = test system: Saccharomyces cerevisiae BY4741 SeMeCo community; assay: z-score of subpopulation abundance vs DMSO median, subpopulation auxotrophic for HUM; higher = larger share of this subpopulation than in DMSO controls; conditions: 10 µM; 24 h; SM minimal medium; subpopulation (auxotrophy): HUM
# Method in brief: as §1
# [14] = test system: Saccharomyces cerevisiae BY4741 SeMeCo community; assay: z-score of subpopulation abundance vs DMSO median, subpopulation auxotrophic for LUM; higher = larger share of this subpopulation than in DMSO controls; conditions: 10 µM; 24 h; SM minimal medium; subpopulation (auxotrophy): LUM
# Method in brief: as §1
# [15] = test system: Saccharomyces cerevisiae BY4741 SeMeCo community; assay: z-score of subpopulation abundance vs DMSO median, subpopulation auxotrophic for HLUM; higher = larger share of this subpopulation than in DMSO controls; conditions: 10 µM; 24 h; SM minimal medium; subpopulation (auxotrophy): HLUM
# Method in brief: as §1
# [16] = test system: Saccharomyces cerevisiae BY4741 SeMeCo community; assay: z-score of subpopulation abundance vs DMSO median, subpopulation auxotrophic for H; higher = larger share of this subpopulation than in DMSO controls; conditions: 10 µM; 24 h; SM minimal medium; subpopulation (auxotrophy): H
# Method in brief: as §1
SMILES,z-score of prototroph abundance [1],z-score of subpopulation abundance [2],z-score of subpopulation abundance [3],z-score of subpopulation abundance [4],z-score of subpopulation abundance [5],z-score of subpopulation abundance [6],z-score of subpopulation abundance [7],z-score of subpopulation abundance [8],z-score of subpopulation abundance [9],z-score of subpopulation abundance [10],z-score of subpopulation abundance [11],z-score of subpopulation abundance [12],z-score of subpopulation abundance [13],z-score of subpopulation abundance [14],z-score of subpopulation abundance [15],z-score of subpopulation abundance [16]
OC(Cn1cncn1)(Cn1cncn1)c1ccc(F)cc1F [Fluconazole],2.13,-1.85,-0.88,-0.29,-1.41,-0.76,-1.78,-1.49,-0.52,-1.18,-1.51,-1.07,-1.16,-0.64,-1.38,–
CCc1nc(N)nc(N)c1-c1ccc(Cl)cc1 [Pyrimethamine],0.23,-0.13,-0.63,-0.01,-0.16,0.19,-0.27,-0.29,-0.1,-0.25,0,-0.3,0.42,0.49,-0.2,-0.47
O=C(Nc1cccc(C2=NCCN2)c1)Nc1cccc(C2=NCCN2)c1 [Imidocarb dipropionate],0.72,-1.19,-0.04,0.07,0.44,-0.28,-0.79,0.05,-0.26,-0.57,0.17,-0.49,-0.49,-0.67,0.13,-0.78
CC(C)(C)C1CCC(CC2=C(O)c3ccccc3C(=O)C2=O)CC1 (centres undefined) [Buparvaquone],-0.85,2.2,0.5,-0.95,0.03,0.78,1.55,-0.75,0.54,-0.13,0.03,0.05,0.83,0.35,0.04,-0.05
CN(C)CCc1c[nH]c2ccc(Cn3cncn3)cc12 [Rizatriptan Benzoate],0.05,-0.1,0.9,-0.69,0.31,1.18,0.65,-0.96,-1.14,0.75,0.78,0.35,-0.59,–,0.89,0.25
CN1C[C@@H]2C[C@H]1CN2c1cc2c(cc1F)c(=O)c(C(=O)O)cn2C1CC1 [Danofloxacin Mesylate],0.27,0.03,-0.69,0.06,-0.89,-0.68,-0.46,-0.09,0,-0.06,0.21,-0.5,-0.05,-0.46,-0.14,0.54
CO/N=C(/C(=O)N[C@@H]1C(=O)N2C(C(=O)OCOC(=O)C(C)(C)C)=C(C)CS[C@H]12)c1csc(N)n1 [Cefetamet pivoxil hydrochloride],-1.5,0.7,0.83,0.3,0.94,0.52,1.3,0.78,0.64,1.33,1.65,1.15,0.8,1.09,0.63,–
